# Source: PubChem
# Hits are enriched below; roughly 10% of the tested compounds scored in any of these assays.
# PNC assembly inh = perinucleolar compartment assembly inhibition | activity change (PNC), negative = inhibition, % at 10 µM | actives 3.1% (n = 140,000) | AID 2417 | PC3M PTB-GFP, PNC prevalence imaging, 16 h; stronger effect = lower value;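 active = readout at or below -70, meaning at least 70% loss of cells showing the perinucleolar compartment, a nuclear body marking cancer cells; inconclusive = readout between -30 and a set limit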;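 also: plate controls were DMSO wells for no effect and camptothecin positive control wells for full effect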
#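 Read-out is percentage of cells bearing a perinucleolar compartment, from automated 20x imaging of fixed, Hoechst-stained PC3M PTB-GFP cells. Cells were seeded 4 h, then exposed 16 h to compound (23 nl of library stock) in duplicate plates.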
# LMNA splice mod = modulators of lamin A splicing; HeLa LMNA splicing GFP/RFP minigene ratio, 48 h; Potency, µM (series often up to 46.1 µM), for the others: top-dose ratio change, negative = inhibition, usual class: inhibitors; actives 0.01% (n = 200,000); active = well fitted inhibition curve with a large enough effect in the signal ratio, with a control signal flat, not every such curve was filed as active; inconclusive = small, poorly fitted or top-dose-only effect, or effect the other way, or a change in a side signal; the % refers to the signal ratio; also: potency is read from the fitted curve at half-maximal effect
#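 S3 HeLa cells stably expressing lamin A-EGFP splicing minigene plus DsRed2, 600 cells/well, 48 h compound exposure at 37C. Laser-scanning cytometry; analysed as GFP (500-530 nm)/RFP (575-640 nm) total intensity ratio; 0.5% DMSO vehicle.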
# Luc counter = counter-screen: inhibitors of Kinase-Glo firefly luciferase. Q27757. Kinase-Glo luciferase, ATP luminescence, 8 min. Potency, µM (series often up to 38.3 µM), without a hit: at the top dose activity change, negative = inhibition, hits mostly inhibitors. actives 0.28% (n = 200,000). AID 1379; active = well fitted inhibition curve with a large enough effect; inconclusive = small, poorly fitted or top-dose-only effect; also: potency is read from the fitted curve at half-maximal effect; nearly all actives have a fitted effect of over 60% in size
#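 Recombinant Kinase-Glo luciferase, 10 uM ATP (linear range), luciferin; imidazole pH 7.2 / KCl / MgCl2 / Tween / BSA buffer; 8 min RT; luminescence.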
# ALDH1A1 block = ALDH1A1 (human) enzyme inhibition; actives 7.3% (n = 220,000); Potency, µM (titrated, usually from 75.3 µM), inactives show at the top dose activity, negative = inhibition, most hits filed as inhibitors; P00352; Purified ALDH1A1, NADH fluorescence, propionaldehyde substrate; AID 1030;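 also: potency is read from the fitted curve at half-maximal effect; plate controls were no enzyme wells and a reference inhibitor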
# HPGD inh = inhibitors of human 15-hydroxyprostaglandin dehydrogenase (HPGD) | Potency, µM, for the others: at the top dose activity change, negative = inhibition, hits mostly inhibitors | AID 894 | actives 4.3% (n = 150,000) | purified HPGD, NADH fluorescence kinetic, PGE2 substrate | P15428; also: potency is read from the fitted curve at half-maximal effect
# Target sequence (P15428 whole entry, looked up): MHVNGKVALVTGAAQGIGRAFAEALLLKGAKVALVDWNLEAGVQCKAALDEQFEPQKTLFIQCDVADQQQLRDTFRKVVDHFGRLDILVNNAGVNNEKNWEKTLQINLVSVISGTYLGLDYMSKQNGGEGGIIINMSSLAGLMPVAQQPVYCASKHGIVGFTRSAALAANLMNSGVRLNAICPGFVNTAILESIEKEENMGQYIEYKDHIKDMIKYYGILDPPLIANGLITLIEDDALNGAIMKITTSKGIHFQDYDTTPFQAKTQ
#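 NADH formation kinetics: reaction with 30 uM PGE2 and 1 mM NAD+ (final), 20 nM enzyme, Tris-HCl pH 8 with Tween 20, after 15 min compound preincubation at room temperature. Fluorescence change, last versus first of five reads.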
# An asterisk follows results filed as active; ? = inconclusive; · = no result given; [ ] = dose if it differs, or a comment. Unless noted, calls follow the shape of the dose curve; as a rule, active = well fitted inhibition curve with a large enough effect (not every such curve was filed as active); inconclusive = small, poorly fitted or top-dose-only effect, or another doubt; inactive = no such curve, though single readings can be large or run the other way. Unless noted, % is scaled to controls: 0 for no effect and ±100 for the full control effect.
SMILES,PNC assembly inh,LMNA splice mod,Luc counter,ALDH1A1 block,HPGD inh
NC(=O)C1CCN(C(=O)c2ccc3c(c2)N(Cc2cccc(Cl)c2)C(=O)c2ccccc2S3(=O)=O)CC1,·,-20%[46 µM],·,·,·
CCOC(=O)c1cc(C(=O)c2ccccc2O)cn2c(=O)c3c(C)c(C)sc3nc12,·,-2%[46 µM],-1%,14µM*,·
O=C(Nc1cccc(C(F)(F)F)c1)c1cc(CN2CCOCC2)on1,·,-2%[46 µM],·,·,·
CCOc1ccccc1NC(=O)CSc1ccc2nc(-c3ccccc3)cn2n1,·,9%[46 µM],·,·,·
Cc1ccccc1CN1CCN(CC(=O)NCc2ccc3c(c2)OCO3)C1=O,-4,?,1%,13µM*,-15%
Cc1ccc(SCCC(=O)OCn2nnc3ccccc3c2=O)cc1,·,?,7%,15µM*,·
COc1ccc(CC(=O)NNC(=S)Nc2ccccc2)cc1Cl,·,·,6%,?,·
COc1ccccc1OCc1ccc(C(=O)NCc2ccco2)o1,-86*,-5%,3%,0%,-16%
Cc1cccc(Nc2nc3c(c(=O)n(C)c(=O)n3C)n2CC(O)CO)c1 (stereo not drawn),?,0%,-4%,11%,3%
CCOc1ccccc1N1CCN(c2nc(N)c(C#N)c(CC#N)c2C#N)CC1,?,-5%,-6%,20µM*,-30%
CCOc1ccc(-n2c(SCC(=O)Nc3ccc4c(c3)OCCO4)nc3c([nH]c4ccccc43)c2=O)cc1,·,9%[46 µM],·,·,·
CCC(Sc1nc2ncccc2o1)C(=O)Nc1ccc(OC)c(OC)c1 (stereo not drawn),·,11%[46 µM],·,·,·
Cc1cccc(CNc2ncnc3ccc(-c4c(C)noc4C)cc23)c1,·,?,-3%,4%,13µM*
O=C(Nc1ccccc1)c1cc(Cl)nc2ccccc12,-100*,-14%,0%,-7%,-8%
O=C(CSc1nc(O)c(C2CCCCC2)c(=O)[nH]1)Nc1ccc(Cl)cc1,-112*,?,0%,-1%,-6%
CCCn1c(-c2ccc(F)cc2)nc2c(N3CCC(N(C)C)C3)nc(C)nc21 (stereo not drawn),·,·,-2%,?,?
O=C(CSc1n[nH]c(-c2ccccc2)n1)Nc1ccc(Br)cn1,33,-14%,2%,-1%,13µM*
COc1ccc(C2C(C(C)=O)=C(O)C(=O)N2C)c(OC)c1 (stereo not drawn),-127*,4%,-2%,-1%,-9%
Cc1onc(-c2ccccc2)c1C(=O)NCCN1CCOCC1,6,-4%,-1%,12%,-4%
Cn1cc(C(=O)N/N=C/C(Br)=C\c2ccccc2)ccc1=O,19,?,-4%,?,-22%
CCOC(=O)C1=C(c2ccccc2)NC(=O)NC1c1cc(Br)c(O)c(OC)c1 (stereo not drawn),·,·,3%,22µM*,·
O=C(Nc1ccccc1)c1ccccc1NS(=O)(=O)c1ccc(Cl)s1,119,?,4%,0%,-5%
CC1CCN(C(=S)c2ccc(N(C)C)cc2)CC1,·,·,0%,13µM*,·
O=C(c1nsc(Cl)c1Cl)N1CCCCC1,33,?,-2%,0%,2.5µM*
CCN(CC)c1ccc(/C=C/C(=O)c2ccc(Br)cc2)cc1,?,-24%,2%,?,-4%
SMILES,PNC assembly inh,LMNA splice mod,Luc counter,ALDH1A1 block,HPGD inh
COc1ccccc1NC(=S)NCCN1CCOCC1,?,-3%,-1%,2%,-6%
COCCNC(=O)c1ccc2c(c1)nc(C)n2-c1cccc(F)c1,?,-5%,0%,4%,7.1µM*
COC(=O)c1cc(O)c(OCc2ccccc2)c(O)c1,-85*,?,2%,-6%,?
COc1cc(NC(=O)CCc2c(C)nn(-c3ccc4nnc(C)n4n3)c2C)cc(OC)c1OC,·,2%[46 µM],·,·,·
COc1ccc(CCN(C)CCCC(C#N)(c2cc(OC)c(OC)c(OC)c2)C(C)C)cc1OC (stereo not drawn),-115*,?,2%,-3%,-2%
CCSc1nnc(NC(=O)c2cc(C)nc3ccccc23)s1,-17,3%,2%,-8%,28µM*
CC(C)C(C)NC(=O)COc1ccc(S(=O)(=O)N2CCOCC2)cc1[N+](=O)[O-] (stereo not drawn),21,2%,0%,?,-12%
N#Cc1ccc(OC(=O)c2cc(-c3ccc(Cl)cc3)on2)cc1,·,16%[46 µM],·,·,·
O=c1c[n+](CCCC[n+]2cc(=O)o[nH]2)[nH]o1,·,·,-1%[7.66 µM],3%[13.5 µM],-5%
